Bioassay records from PubChem BioAssay.
KKLEB cytotox = CF airway cell cytotoxicity counter-screen; KKLEB CF airway cells viability, ATPlite luminescence, overnight; hits give low values; cells stimulated with P. aeruginosa culture filtrate; 0.36% of 360,000 active; activity change (cytotoxicity), % at 5 µM;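 active means corrected activity change at or below -50% at 5 µM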
Peg3 promoter = Peg3 promoter activity inhibition | HeLa PEG-Prom luciferase reporter, luminescence, overnight | inhibition, % at 20 µM | 1.7% of 360,000 active;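 active means inhibition of at least 50% at 20 µM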
TROY NFkB inh = inhibitors of TROY-dependent NF-kB signaling; Q293 LMP1-TROYcd NF-kB luciferase reporter, 4 h; inhibition, % at 10 µM; 0.98% of 360,000 active; AID 1347056;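 active means compounds whose plate-normalised and pattern-corrected inhibition of the luciferase reporter signal at the single screening dose is 50% or more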
TWEAK-Fn14 inh = inhibitors of TWEAK-Fn14 interaction signaling; TWEAK-stimulated Fn14 reporter cells, luciferase luminescence, 8 h; inhibition, % at 10 µM; 2% of 360,000 active; in the data active means inhibition above about 50%
HIF-2a inh = inhibitors of HIF-2a; 786-0 RCC cells HIF-2a reporter, luciferase luminescence, overnight; inhibition, % at 18.8 µM; 0.72% of 360,000 active; AID 624352;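 active means inhibition of the luminescence signal of 40% or more relative to plate controls, in a single-dose primary screen at 18.75 µM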
CF NFkB block = blocks PAF-induced NF-kB reporter in cystic fibrosis cells | inhibition, % at 5 µM | KKLEB NF-kB-GFP reporter, GFP fluorescence overnight | AID 588850 | 0.86% of 360,000 active;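 active means at least 50% inhibition at 5 µM, scaled per plate between neutral and stimulator controls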;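 further: PAF is a Pseudomonas aeruginosa culture filtrate used as stimulus; plate controls were PAF-stimulated DMSO wells for no effect and unstimulated DMSO wells for full effect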
The depositor's hits bear a star; / = no result shown; ! = not confirmed by another sample. Compounds with a hit are over-represented: about 4% of the library has one in this group of screens.

SMILES | KKLEB cytotox | Peg3 promoter | TROY NFkB inh | TWEAK-Fn14 inh | HIF-2a inh | CF NFkB block
CCCN1CCN(C(=O)C(C)n2nc(C)c3sc4ccccc4c3c2=O)CC1 (configuration not stated) | -7 | 11 | 14 | 5 | 5 | -2
Cn1c(=O)c2c(nc(N3CCc4ccccc4C3)n2Cc2ccccc2F)n(C)c1=O | -1 | 37 | 47 | 61* | 20 | 13
O=C(COc1ccc([N+](=O)[O-])cc1)NNC(=O)Nc1cccc(F)c1 | 1 | -4 | 21 | -4 | -21 | 1
COc1cc(/C=C2/SC(=S)N(CCC(=O)N3CCN(C)CC3)C2=O)cc(OC)c1OC | -3 | 53* | 14 | 7 | -12 | 9
COCCNC(=O)C1(C)CCCN(C(=O)c2cnc3ccccc3n2)C1 (configuration not stated) | 4 | 10 | 13 | -7 | 14 | 10
COc1ccc(S(=O)(=O)Nc2ccc(O)c3ccccc23)cc1 | -48 | 31 | 7 | 10 | 38 | 90*
O=c1oc2ccccc2cc1-c1cn2cccnc2n1 | 8 | -173 | -28 | 21 | -80 | -43
O=C(Nc1cc2c(cc1Cl)-c1ccc([N+](=O)[O-])cc1C2=NO)C(F)(F)F | 10 | 57* | 5 | -3 | -50 | -46
COc1ccccc1OCCNC(=O)CCC(=O)N1CCOCC1 | 6 | 2 | 3 | -6 | 2 | 17
S=C(NCc1ccccc1)Nc1cccc2cnccc12 | 1 | 30 | 42 | 77* | 13 | 11
CCOC(=O)c1ccc(NC(=O)c2cc3c(C)nn(-c4ccccc4Cl)c3s2)s1 | -70* | 25 | 13 | -10 | 21 | 70*
CN=c1scc(-c2ccc(F)cc2)n1/N=C/c1ccc(O)c(O)c1 | -27 | 16 | 76* | 88* | -103 | 13
CCOC(=O)C1=CCC(c2ccc(Cl)cc2)N(S(=O)(=O)c2ccc(C)cc2)C1 (configuration not stated) | -7 | 16 | 10 | 2 | -1 | 21
Cc1c(NC(=O)CSC(=S)N2CCCC2)c(=O)n(-c2ccccc2)n1C | -13 | 1 | -17 | -7 | -6 | 1
COc1cc(N=Nc2ccc(Br)cc2)cc(C=O)c1O | -46 | 49 | 47 | 87* | -72 | 85*
Cc1ccc2[nH]c3c(N4CCN(Cc5ccccc5)CC4)ncnc3c2c1 | -13 | 42 | 55* | 103* | 2 | -20
CC1=Nc2ccccc2/C1=C/c1sc(=N)n(-c2nccs2)c1O | 7 | 18 | 74* | 101* | 16 | -4
COCC(C)n1c(-c2ccc3c(c2)NC(=O)CO3)csc1=Nc1ccc(OC(F)F)cc1 (configuration not stated) | -11 | 6 | 52*! | 63*! | -13 | 10
CCOc1ccc(CCN2C(=O)C(=O)N([C@@H](Cc3ccccc3)CN3CCC[C@H]3CN3C(=O)C(=O)NC[C@@H]3Cc3ccccc3)C[C@@H]2Cc2ccc(O)cc2)cc1 | / | / | 9 | 18 | -1 | /
CCC(C)Nc1nc(Cl)nc(N(C#N)CN2C(=O)c3ccccc3S2(=O)=O)n1 (configuration not stated) | -10 | 15 | 18 | 4 | 20 | 15
COc1ccc(-c2nc3ccc(Br)cn3c2CC(C)(C)C)cc1OC | -2 | -4 | 7 | 10 | -5 | 13
CC(=O)c1c(OCC(=O)O)ccc2c(C)cc(=O)oc12 | -4 | 8 | -9 | 6 | 9 | 4
CC(CC(=O)NNC(=O)c1ccncc1)c1ccccc1 (configuration not stated) | 10 | -20 | 4 | -8 | 15 | 2
CC(C)CCCCCCNC(=S)Nc1ccc(S(=O)(=O)N2CCOCC2)cc1 | -26 | 62* | 56* | 54* | 9 | 52*
COc1cnn(-c2ccccc2)c(=O)c1N(C)C | -2 | -5 | 54* | 32 | -15 | 1
SMILES | KKLEB cytotox | Peg3 promoter | TROY NFkB inh | TWEAK-Fn14 inh | HIF-2a inh | CF NFkB block
COc1ccc(Nc2nc3ccc(C)cc3cc2C#N)c(OC)c1 | 8 | 13 | -21 | 85* | -37 | -15
Cn1c(=O)c2c(nc(NCCNC(=O)c3ccco3)n2Cc2ccc(F)cc2)n(C)c1=O | -9 | -7 | 4 | 31 | 8 | 8
O=C(CSc1n[nH]c(-c2cccnc2)n1)Nc1ccccc1C(F)(F)F | 4 | 7 | -2 | 7 | 9 | -6
CO[C@@]12[C@@H]3N[C@@H]3CN1C1=C(C(=O)C(N)=C(C)C1=O)[C@@H]2COC(N)=O | -13 | 60* | 11 | -12 | 6 | -22
O=C1C(=O)N(Cc2ccncc2)C(c2ccccc2F)/C1=C(\O)c1ccc2c(c1)OCCO2 (configuration not stated) | 17 | -9 | -4 | -2 | -22 | -31
CCOc1cccc(/C=C(/C#N)c2nc3ccccc3[nH]2)c1OCC(=O)O | -10 | 3 | 58* | 61* | -28 | 6
Cc1ccc(Cc2c(C)c(C#N)c3[nH]c4ccccc4n3c2=O)cc1 | -41 | 36 | 60* | 61* | -8 | 50
COc1ccc2nc3n(c(=O)c2c1)-c1cc2ccccc2cc1C(=O)NC3Cc1ccccc1 (configuration not stated) | -8 | 14 | 15 | 13 | 1 | 0
Cn1c(-c2ccccc2)cc(=O)n1-c1ccccc1 | 0 | -12 | -4 | 15 | -21 | -1
CCc1ccc(-c2csc(NC(=O)C3=NN(c4ccccc4)C(=O)CC3)n2)cc1 | -22 | -38 | 51* | 74* | -71 | 21
CC(C)C[C@H](NC(=O)c1cc2cc(Cl)ccc2n1C)C(=O)N1CCC(C(=O)O)CC1 | 9 | 4 | 10 | 5 | 12 | -34
Cc1ncc(CN2CCC(C(=O)Nc3cccc(-c4cscn4)c3)CC2)cn1 | 19 | 18 | -42 | 8 | 6 | -34
CSc1nc(N)nc(SCCS(=O)(=O)c2ccc(Cl)cc2)c1C#N | -65* | 33 | 21 | 20 | -4 | 24
O=C(C[n+]1cn(C(F)F)c2ccccc21)c1ccc(Br)cc1 | 12 | 7 | -31 | 86* | -1 | -14
COc1ccc(OC)c(S(=O)(=O)Oc2ccc(N)c3ccccc23)c1 | -3 | -32 | 30 | 87* | 13 | -17
CCCC(=O)Nc1cnc(NC(=O)c2cccc(F)c2)cc1C | 2 | -47 | 29 | 66* | -70 | -3
